Assay results reported in PubChem BioAssay AID651930 (Southern Research Specialized Biocontainment Screening …, 2012).
Unmarked numbers belong to inactive results. No rule for the calls is given here.

experiment: Vero 76 cell cytotoxicity, dose response, cytotoxicity control for VEEV inhibitor project, set 9 (AID 651930); settings: Vero 76 cytotoxicity; series mostly up to 25 µM; viability: at the top concentration

| SMILES | viability |
| --- | --- |
| CN1CCN(C)C(=Nc2ccc([N+](=O)[O-])cc2C(=O)Nc2ccccc2)C1 | 83.9% |
| COc1ccc(Nc2nc(=O)c3cccnc3s2)cc1 | 91.2% [at 50 µM] |
| CCN1CCN(Cc2nc3ccc(S(=O)(=O)O)cc3c(=O)n2-c2ccccc2)CC1 | 97.8% |
| CNCCN(C)Cc1nc2ccc(C#N)cc2c(=O)n1-c1ccccc1F | 90.3% [at 50 µM] |
| O=c1nc(Nc2ccc(OCc3ccccc3)cc2)sc2ncc([N+](=O)[O-])cc12 | 96.3% |
| CN1CCN(C)C(=Nc2cc(Cl)c(C#N)cc2C(=O)Nc2ccccc2)C1 | 84.8% [at 50 µM] |
| CN1CCN(C)C(=Nc2ccc(C#N)cc2C(=O)Nc2cccc(F)c2)C1 | 84.5% [at 50 µM] |
| CCN1CCN(Cc2nc3ccc(C(=O)O)cc3c(=O)n2-c2ccccc2)CC1 | 87.7% |
| CCN1CCN(Cc2nc3ccc(-c4nn[nH]n4)cc3c(=O)n2-c2ccccc2)CC1 | 86.7% [at 50 µM] |
| CCN1CCN(CC2Nc3ccc([N+](=O)[O-])cc3C(=O)N2c2ccccc2F)CC1 (configuration not stated) | 86% |
| CCN1CCN(C)CC1=Nc1ccc([N+](=O)[O-])cc1C(=O)Nc1ccccc1 | 93.7% [at 50 µM] |
| CCN1CCN(Cc2nc3ncccc3c(=O)n2-c2ccccc2)CC1 | 94.2% |
| O=c1nc(Nc2ccc(F)cc2)sc2ncccc12 | 96.5% |
| CN(C)c1cccc(-n2c(CN3CCNCC3)nc3ccc([N+](=O)[O-])cc3c2=O)c1 | 99.6% |
| COc1cccc(-n2c(CN3CCNCC3)nc3ccc([N+](=O)[O-])cc3c2=O)c1 | 84.9% |
| COc1ccccc1-n1c(CN2CCNCC2)nc2ccc([N+](=O)[O-])cc2c1=O | 75.6% |
| CCN1CCN(Cc2nc3ccc(C#N)cc3c(=O)n2-c2ccccc2)CC1 | 87.5% |
